In PubChem BioAssay (NCATS):
Results filed as inconclusive are left out. A call without a number means that no potency is given here. A number with no mark means an inactive call. Activity calls are given as the source filed them. Calls come from the whole dose curve; as a rule, active = well fitted curve in the direction sought with a large enough effect; inconclusive = small, poorly fitted or top-dose-only effect, or another doubt; inactive = no such curve, though single readings can be large; an effect the other way counts as inactive or inconclusive.

Columns and labels:
[1] = BET inhibitor-based combinations targeting novel dependencies in MECOM-rearranged (r) AML: SET-2 cell line (AID 2202231); conditions: SET-2 AML cells viability, CellTiter-Glo luminescence, 48 h; viability: hits give low values, series mostly up to about 46 µM; note: nearly all actives have a fitted effect of over 35% in size
Procedure, shortened: (§1)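 Readout: CellTiter-Glo luminescence. Exposure: 48 h, 11 concentrations, 500 cells/well. Metric: AUC and within-line Z-AUC after DMSO/empty-well normalization.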

[2] = BET inhibitor-based combinations targeting novel dependencies in MECOM-rearranged (r) AML: OCI-AML3 cell line (AID 2202232); conditions: Potency: OCI-AML3 viability; note: series mostly up to about 46 µM; nearly all actives have a fitted effect of over 35% in size
Procedure, shortened: as §1

[3] = BET inhibitor-based combinations targeting novel dependencies in MECOM-rearranged (r) AML: MV-4-11 cell line (AID 2202233); note: nearly all actives have a fitted effect of over 45% in size
Procedure, shortened: (§2)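 Seeding density was 500 cells/well, and drug exposure lasted 48 hr under standard culture conditions. Read-out used CellTiter-Glo reagent with a 15 min room-temperature incubation before luminescence measurement; AUC and Z-AUC summarize the normalized responses.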

[4] = BET inhibitor-based combinations targeting novel dependencies in MECOM-rearranged (r) AML: UCSD-AML1 cell line (AID 2202235); note: series mostly up to about 46 µM; nearly all actives have a fitted effect of over 40% in size
Procedure, shortened: as §2

[5] = BET inhibitor-based combinations targeting novel dependencies in MECOM-rearranged (r) AML: AML-191 cell line (AID 2202236; note: nearly all actives have a fitted effect of over 35% in size; note: potency is the fitted concentration of half-maximal effect)
Procedure, shortened: as §1

[6] = BET inhibitor-based combinations targeting novel dependencies in MECOM-rearranged (r) AML: AML-194 cell line (AID 2202237; note: nearly all actives have a fitted effect of over 40% in size; note: potency is the fitted concentration of half-maximal effect)
Procedure, shortened: as §1

[7] = BET inhibitor-based combinations targeting novel dependencies in MECOM-rearranged (r) AML: HNT-34 cell line (AID 2202234); note: nearly all actives have a fitted effect of over 35% in size
Procedure, shortened: as §2

| SMILES | viability [1] [%] | Potency [2] | Potency [3] | Potency [4] | Potency [5] | Potency [6] | Potency [7] |
| --- | --- | --- | --- | --- | --- | --- | --- |
| c1ccc2[nH]c(-c3cscn3)nc2c1 | 111 | inactive | inactive | inactive | 18.6 µM (active) | 18.6 µM (active) | – |
| O=c1cc(O)c(Cl)c[nH]1 | 115 | inactive | inactive | inactive | inactive | inactive | – |
| Cc1oc(=O)oc1CN1CCN(c2cc3c(cc2F)c(=O)c(C(=O)O)c2n3C(C)S2)CC1 (configuration not stated) | 116 | inactive | – | inactive | – | inactive | inactive |
